# Measured values as given in the antibiotic and cytotoxicity screens of Wong et al. (2023).
# In all, about 39,000 compounds went through this assay and about 500 (1.3%) were called active. Shown is part of a subset that was picked to be rich in actives.
# Tested on: S. aureus RN4220
# Assay: growth inhibition call (relative growth <= 0.2)
# Conditions: 50 µM
row,Structure (SMILES),growth inhibition call
1,NCCc1nnc2n1CCCCC2,inactive
2,CCCCCCCCCC(=O)O[C@@H]1[C@@H](C)[C@]2(O)[C@@H](C=C(CO)C[C@]3(O)C(=O)C(C)=C[C@@H]23)[C@@H]2C(C)(C)[C@@]12OC(=O)CCCCCCCCC,inactive
3,c1nc(N2CCN3CCC[C@H]3C2)c2[nH]cnc2n1,inactive
4,CC(C)CC(CN)CC(=O)O (stereo unspecified),inactive
5,O=[N+]([O-])c1ccc(O)c([N+](=O)[O-])c1,active
6,CCCCC(=O)N1C[C@@H]2CCNC[C@@H]21,inactive
7,N#Cc1nn(-c2c(Cl)cc(C(F)(F)F)cc2Cl)c(N)c1S(=O)C(F)(F)F (stereo unspecified),inactive
8,CN(C)[C@@H]1C(=O)[C@H](C(N)=O)C(=O)[C@@]2(O)C(=O)[C@@H]3C(=O)c4c(O)cccc4[C@@](C)(O)[C@H]3C[C@@H]12,active
9,O=C(O)C(Cl)Cl.[NaH],inactive
10,C#CCOS(=O)OC1CCCCC1Oc1ccc(C(C)(C)C)cc1 (stereo unspecified),inactive
11,CN(C)C(=O)Oc1ccc[n+](C)c1.[Br-],inactive
12,CCC(C(=O)[O-])C1CCC(C)C(C(C)C(O)C(C)C(=O)C(CC)C2OC3(C=CC(O)C4(CCC(C)(C5CCC(O)(CC)C(C)O5)O4)O3)C(C)CC2C)O1.[Na+] (stereo unspecified),active
13,Cc1nc2c(=O)n(C)c(=O)nc-2n(C)n1,inactive
14,C=C1[C@@H](C)[C@H]2[C@H](Cc3ccccc3)NC(=O)[C@]23[C@H](OC(C)=O)/C=C/[C@](C)(O)C(=O)[C@@H](C)C/C=C/[C@H]3[C@@H]1O,inactive
15,CC(=O)[O][Hg][c]1ccccc1,inactive
16,O=[N+]([O-])c1cc([As](=O)(O)O)ccc1O,inactive
17,NCCO.NCCO.O[AsH]O[AsH]O (stereo unspecified),inactive
18,CC1=C(O)C(=O)C=C2C1=CC=C1C2(C)CCC2(C)C3CC(C)(C(=O)O)CCC3(C)CCC12C (stereo unspecified),inactive
19,O=[N+]([O-])c1ccc(N(CCO)CCO)c2c1no[n+]2[O-],active

row,Structure (SMILES),growth inhibition call
1,C[C@@]12NC(=O)CN1CCc1ccccc12,inactive
2,CC(C)(CN)CNc1ccc([N+](=O)[O-])c2cccnc12,inactive
3,CC(=O)[O][Cd][O]C(C)=O,active
4,O=C1C=C2C(=CCO[C@@H]2O)O1,inactive
5,CNC(=O)Oc1ccc2c(c1)C1(C)CCN(C)C1N2C.O=S(=O)(O)O (stereo unspecified),inactive
6,CN1C(=O)C(O)N=C(c2ccccc2)c2cc(Cl)ccc21 (stereo unspecified),inactive
7,CC1=C2CC3C(CC=C4CC(O)CCC43C)C2CCC12OC1CC(C)CNC1C2C (stereo unspecified),inactive
8,C=C(CCCCCCCCCCCCCCCC)OOC[C@@H](COP(=O)(ON)O[C@@H]1[C@H](O)[C@H](O)[C@@H](OP(=O)(O)ON)[C@H](OP(=O)(O)ON)[C@H]1O)OOC(=C)CC/C=C/C/C=C/C/C=C/C/C=C/CCCCC (stereo partly specified),inactive
9,COC(=O)C(c1ccccc1)C1CCCCN1.Cl (stereo unspecified),inactive
10,C=C(C)[C@@H]1CCC(C)=C[C@H]1c1c(O)cc(CCCCC)cc1O,active
11,CC[C@@]1(O)C[C@H](O[C@H]2C[C@H](N(C)C)[C@H](O)[C@H](C)O2)c2c(cc3c(c2O)C(=O)c2c(O)ccc(O)c2C3=O)[C@H]1C(=O)OC,inactive
12,Cc1cc[n+](C)cc1,inactive
13,O=[N+]([O-])c1cc(O)c(O)c([N+](=O)[O-])c1,inactive
14,c1ccc2sc(C3(N4CCCC4)CCCCC3)cc2c1,inactive
15,C1CC2(CCN1)OCCO2,inactive
16,CO[C@@H]1C[C@@H](C[C@H]2CC[C@H](C)[C@H]([C@@H](C)C(=O)O)O2)O[C@]2(O[C@](C)([C@H]3CC[C@@](C)([C@H]4O[C@@H]([C@H]5O[C@@](O)(CO)[C@H](C)C[C@@H]5C)C[C@@H]4C)O3)C[C@H]2C)[C@@H]1C,active
17,C[C@@]1(O)[C@H](O)[C@@H](CO)O[C@H]1n1ccc2c(N)ncnc21,inactive
18,CN1C(=O)[C@]23CC4=CC=C[C@H](O)[C@H]4N2C(=O)[C@@]1(CO)SS3,inactive
19,CC[C@@H](N)[C@@H](O)c1ccc(O)c(O)c1,inactive

row,Structure (SMILES),growth inhibition call
1,Oc1cc(Cl)ccc1Oc1ccc(Cl)cc1Cl [listing 1 of 2 here],active
2,CC(C)[C@@H]1NC[C@@H]2CCCN2C1=O,inactive
3,COc1ccc(CN2CCNCC2)c(OC)c1OC.Cl.Cl,inactive
4,CC1OC(OC2C(O)C(O)C(O)C(O)C2O)C(N)CC1NC(=N)C(=O)O.Cl (stereo unspecified),inactive
5,CC(=O)[O][PbH2][O]C(C)=O,inactive
6,Cc1noc(C)c1CN1CCNCC1,inactive
7,CC1=CC(=O)c2c(O)cccc2C1=O,active
8,Oc1cc(Cl)ccc1Oc1ccc(Cl)cc1Cl [listing 2 of 2 here],inactive
9,C[CH2][Hg][S]c1ccccc1C(=O)[O-].[Na+],active
10,Oc1c(Cl)c(Cl)c(Cl)c(Cl)c1Cl,active
11,CC(C)(C)C(=O)C(Oc1ccc(Cl)cc1)n1cncn1 (stereo unspecified),inactive
12,CN1C(=O)[C@@]23C[C@]4([C@@]56C[C@]78SS[C@](CO)(C(=O)N7[C@@H]5Nc5ccccc56)N(C)C8=O)c5ccccc5N[C@H]4N2C(=O)[C@@]1(CO)SS3,active
13,CCCCCCCCCCCCCCCC[N+](C)(C)C.[Br-],inactive
14,CN1CC2(CNC2)OCCS1(=O)=O,inactive
15,COP(=S)(OC)Oc1ccc(Sc2ccc(OP(=S)(OC)OC)cc2)cc1,inactive
16,Cc1ccc(OC(=O)N(C)C[C@H]2OCc3ccccc3-c3c(n(C)c4ccccc34)C(=O)N([C@@H](C)CO)C[C@@H]2C)cc1,inactive
17,CC(=O)N[C@@H]1[C@H](O[C@@H]2O[C@H](C[C@@H](O)[C@H]3O[C@@H](n4ccc(=O)[nH]c4=O)[C@H](O)[C@@H]3O)[C@H](O)[C@H](O)[C@H]2NC(=O)/C=C/CCCCCCCCC(C)C)O[C@@H](CO)[C@H](O)[C@H]1O,active
18,CCn1nc(-c2cccnc2)nc2c(=O)n(C)c(=O)nc1-2,active
